These results are taken from PubChem BioAssay (NCATS).

Assay [1] in a line: qHTS drug screen for cell cycle checkpoint inhibitors in PARPi-resistant BRCA-mutant ovarian cancer cell lines. (AID 1963452; calls by dose curve). Conditions: PEO1/OlaR viability, CellTiter-Glo luminescence, 96 h; for Z-AUC: stronger effect = lower value. The procedure, abridged:
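PEO1, PEO4 and PEO1/OlaR ovarian cancer cells, 600 per well, exposed 96 h at 37C to a dilution series. Viability read by CellTiter-Glo luminescence, normalized to DMSO and empty wells; activity summarized as Z-AUC.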

The nature of assay [2]: qHTS for identification of novel therapeutic agents for treatment of microphthalmiaassociated transcription factor (MiT) renal cell carcinoma (RCC) (AID 1963991; calls by dose curve). To be noted: CellTiter-Glo, 48 h; for z-score: stronger effect = lower value; for Potency: active = Z-AUC below -0.8 in all three lines. The procedure, abridged: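 Viability of three TFE3-fusion renal carcinoma lines measured by CellTiter-Glo after 48 h treatment with each of 1912 compounds at 11 concentrations. Responses scaled between DMSO (100%) and empty wells (0%) before curve fitting.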

The nature of assay [3]: qHTS profiling for inhibitors of Plasmodium falciparum proliferation (AID 504749).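 On activity, negative = inhibition: 0% = DMSO vehicle and full inhibition = artemisinin control.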 On all read-outs here: nearly all actives have a fitted effect of over 60% in size. Conditions: P. falciparum in erythrocytes, SYBR Green DNA, 72 h; for activity, negative = inhibition: at 28.7 µM (top of the series). The method, boiled down:
(§1)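 Fluorescence of SYBR Green-bound parasite DNA, read at 485/535 nm, served as the growth measure. Infected erythrocytes were cultured with compound 72 h; artemisinin (0.29 uM) and DMSO wells defined the normalization range.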
In general terms: qHTS replaces the single test concentration by a dilution series.

The next assay deals with 3D7. Described as above. To be noted: P. falciparum in erythrocytes, SYBR Green DNA, 72 h; series mostly up to 28.7 µM. The procedure, abridged: as §1
The subject of a further assay is 7G8. The description is as above. Conditions: P. falciparum in erythrocytes, SYBR Green DNA, 72 h; series mostly up to 28.7 µM. The method, boiled down:
as §1

The next assay relates to AA1029. The description is as above. Conditions: P. falciparum in erythrocytes, SYBR Green DNA, 72 h; series mostly up to 28.7 µM. The procedure, abridged:
as §1

Another assay deals with ATS189. The description is as above. To be noted: P. falciparum in erythrocytes, SYBR Green DNA, 72 h; series mostly up to 28.7 µM. The procedure, abridged:
as §1

The next assay has as its system ATS95. The assay is described as above. To be noted: P. falciparum in erythrocytes, SYBR Green DNA, 72 h; series mostly up to 28.7 µM. The procedure, abridged:
as §1

A further assay has as its system C2A. The assay is described as above. Conditions: P. falciparum in erythrocytes, SYBR Green DNA, 72 h; series mostly up to 28.7 µM. The procedure, abridged:
as §1

The test system of the next assay is AS120. The description is as above. Conditions: P. falciparum in erythrocytes, SYBR Green DNA, 72 h; series mostly up to 28.7 µM. The method, boiled down:
as §1

The mark [4] stands for this setting: measured here: PEO1 parental Z-AUC.
Setting [5] is: TFE3-RCC UOK109 viability, measured here: UOK109 Z-AUC.
Setting [6] is: TFE3-RCC viability, measured here: UOK124 Z-AUC.
The mark [7] stands for this setting: TFE3-RCC viability, measured here: UOK145 Z-AUC.

SMILES strings stand for the structures. Results filed as inconclusive are left out. Active and inactive are the calls of the source. Unless noted, the call rests on the fitted dose curve; in most records, active means well fitted inhibition curve with a large enough effect; inconclusive means small, poorly fitted or top-dose-only effect; inactive means flat fitted curve, though single readings scatter.
Potency means the concentration at half of the fitted maximal effect.

On to `CS(=O)(=O)c1ccc(C2=C(c3ccccc3)C(=O)OC2)cc1`, for which the Z-AUC is 0.327 (inactive) in assay [1], 0.543 in assay [1] (setting [4]) and 0.0438 in assay [1] (measured here: PEO4 Z-AUC). The values for the z-score in assay [2] (setting [5]), in assay [2] (setting [6]) and in assay [2] (setting [7]) were 0.605, 0.766 and 0.708, respectively. Also, the activity, negative = inhibition in assay [3] (parasite line A) is 0.606% (inactive); in [3] (parasite line B), 18.5% (inactive). The Potency result in the assay with 3D7, with 7G8, in the assay with AA1029, in the assay with ATS189, in the assay with ATS95 and in the assay on C2A was “inactive” each time.
`COc1ccc(-c2nc3ccc(C4=NNC(=O)CC4C)cc3[nH]2)cc1` (stereo not given): the Z-AUC in assay [1] is -0.406 (inactive); in assay [1] (setting [4]), -0.248; in [1] (measured here: PEO4 Z-AUC) it was 0.0118. Moreover, the z-score in assay [2] (setting [5]) is 0.403; in assay [2] (setting [6]) it was 0.3; in assay [2] (setting [7]) it was 0.145.
As to `CNc1nc(Nc2ccc(C(=O)N3CCOCC3)cc2OC)ncc1Cl`, the figures for the Z-AUC in assay [1], in assay [1] (setting [4]) and in assay [1] (measured here: PEO4 Z-AUC) were -0.915 (inactive), -0.00443 and 0.143, respectively. Also, the z-score in assay [2] (setting [5]) is 0.622; in assay [2] (setting [6]), -0.0223; in [2] (setting [7]) it was 0.626.
For `O=C1NC(=O)C(c2cnc3ccccn23)=C1c1cn2c3c(cccc13)CN(C(=O)N1CCOCC1)CC2`, the Z-AUC in assay [1] is -1.3 (inactive); in [1] (setting [4]), -1.91; in assay [1] (measured here: PEO4 Z-AUC), -0.9. Also, the Potency in assay [2] (TFE3-RCC UOK109 viability) is 4180 nM (active). In addition, the z-score in [2] (setting [5]) was -1.6; in [2] (setting [6]) it was -1.78; in [2] (setting [7]) it was -1.46.
Consider `Clc1ccc(COC(Cn2ccnc2)c2ccc(Cl)cc2Cl)c(Cl)c1` (stereo not given), for which the Z-AUC in [1] was -0.245 (inactive); in assay [1] (setting [4]), 0.118; in assay [1] (measured here: PEO4 Z-AUC), -0.196. Also, the Potency in assay [3] (parasite line B) was 2820 nM (active); with 7G8, 708 nM (active); in the assay with AA1029 it was 4470 nM (active); with AS120, 2000 nM (active); with ATS95, 3980 nM (active).
Take `CN1CCN2c3ncccc3Cc3ccccc3C2C1` (stereo not given): the values for the Z-AUC in assay [1], in assay [1] (setting [4]) and in [1] (measured here: PEO4 Z-AUC) were -0.118 (inactive), -0.0867 and 0.472, respectively. Besides, the z-score in assay [2] (setting [5]) is 0.418; in assay [2] (setting [6]) it was 0.445; in assay [2] (setting [7]), 0.581. In addition, the activity, negative = inhibition in assay [3] (parasite line A) is -2.79% (inactive); in assay [3] (parasite line B) it was 7.38% (inactive). Moreover, the Potency entry in the assay with 3D7, in the assay on ATS189 and in the assay on C2A was “inactive” in each case. Also, in the assay on 7G8, the Potency is 11200 nM (active).
In the case of `CN1C(=O)C(Cc2c[nH]c3ccccc23)NC1=S` (stereo not given), the Z-AUC is -0.877 (inactive) in assay [1], -0.326 in assay [1] (setting [4]) and -0.823 in [1] (measured here: PEO4 Z-AUC). Also, the z-score in assay [2] (setting [5]) was 0.322; in [2] (setting [6]) it was 0.546; in assay [2] (setting [7]), 0.284.
Regarding `O=C(c1ccc(C(=O)N2CCC(N3CCCC3)CC2)c(Nc2ccccc2)c1)N1CCC(N2CCCC2)CC1`, the values for the Z-AUC in assay [1], in [1] (setting [4]) and in assay [1] (measured here: PEO4 Z-AUC) were 0.276 (inactive), 0.308 and 0.42, respectively. Also, the z-score in [2] (setting [5]) came out at 0.9; in [2] (setting [6]), 1.07; in [2] (setting [7]), 0.591.
`O=C(O)Cc1cccc(OCCCN(Cc2cccc(C(F)(F)F)c2Cl)CC(c2ccccc2)c2ccccc2)c1`: the Z-AUC in assay [1] is -0.299 (inactive); in [1] (setting [4]), 0.225; in assay [1] (measured here: PEO4 Z-AUC), 0.165. Besides, the z-score in assay [2] (setting [5]) was -0.604; in assay [2] (setting [6]), 0.0786; in assay [2] (setting [7]), 0.416.
In the case of `COc1ccc(-c2ccc3ncc4c(c3c2)n(-c2ccc(N3CCNCC3)c(C(F)(F)F)c2)c(=O)n4C)cn1`, the Potency in assay [1] was 123 nM (active); in assay [2] (TFE3-RCC UOK109 viability), 1480 nM (active). For the same compound, the results for the Z-AUC in assay [1] (setting [4]) and in [1] (measured here: PEO4 Z-AUC) were -2.24 and -2.26, respectively. The z-score in assay [2] (setting [5]) is -2.72; in [2] (setting [6]), -3.95; in [2] (setting [7]) it was -3.85.
Take `C[C@@H]1C[C@H]2[C@@H]3CCC4=CC(=O)C=C[C@]4(C)[C@@]3(F)[C@@H](O)C[C@]2(C)[C@@]1(O)C(=O)CO`: the Z-AUC in assay [1] was 0.337 (inactive); in [1] (setting [4]), 1.75; in assay [1] (measured here: PEO4 Z-AUC), 0.58. The z-score is 0.745 in assay [2] (setting [5]), 0.108 in assay [2] (setting [6]) and -1.45 in assay [2] (setting [7]).
Take `CN1C(=O)C[C@H](C(=O)N[C@@H](Cc2cnc[nH]2)C(=O)N2CCC[C@@H]2C(N)=O)NC1=O`: the Z-AUC in assay [1] is 0.875 (inactive); in assay [1] (setting [4]), 1.25; in assay [1] (measured here: PEO4 Z-AUC) it was 1.02. Besides, the z-score in [2] (setting [5]) was 0.71; in assay [2] (setting [6]), 0.308; in assay [2] (setting [7]), 0.628.
